Reference: the supplement of paper PMC6089552
The whole screen tested about 3,200 compounds, of which about 300 (9.4%) showed activity. Shown is part of a subset that was picked to be rich in actives.

System: A673/TR/shEF
Assay: cell viability (LOESS-normalised, relative to median of negative controls) (log2 ratio); higher = more viable cells (less compound effect), active = hit call of the paper (over 3 MAD below the median)
Details: treatment time: 72 h
Outline: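 A673/TR/shEF Ewing sarcoma cells (1,500 per well, 384-well plates) were grown with or without doxycycline to induce EWS-FLI1 shRNA knockdown, starting 24 h before compounds. Library compounds at two or more concentrations, with DMSO controls, were added for three days. Cell viability was read by CellTiter-Glo luminescence on an Envision reader, then LOESS-corrected per plate, divided by the median of negative controls and log2-transformed. Hits were wells at least three median absolute deviations from the median of all screened wells.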

[1] = 0.025 µM, library screen: screen1, EWS-FLI1 expression: high (no doxycycline)
[2] = 0.025 µM, library screen: screen1, EWS-FLI1 expression: low (doxycycline-induced shRNA knockdown)
[3] = 0.25 µM, library screen: screen1, EWS-FLI1 expression: high (no doxycycline)
[4] = 0.25 µM, library screen: screen1, EWS-FLI1 expression: low (doxycycline-induced shRNA knockdown)
[5] = 0.25 µM, library screen: screen2, EWS-FLI1 expression: high (no doxycycline)
[6] = 0.25 µM, library screen: screen2, EWS-FLI1 expression: low (doxycycline-induced shRNA knockdown)
[7] = 2.5 µM, library screen: screen1, EWS-FLI1 expression: high (no doxycycline)
[8] = 2.5 µM, library screen: screen1, EWS-FLI1 expression: low (doxycycline-induced shRNA knockdown)
[9] = 2.5 µM, library screen: screen2, EWS-FLI1 expression: high (no doxycycline)
[10] = 2.5 µM, library screen: screen2, EWS-FLI1 expression: low (doxycycline-induced shRNA knockdown)
[11] = 25 µM, library screen: screen1, EWS-FLI1 expression: high (no doxycycline)
[12] = 25 µM, library screen: screen1, EWS-FLI1 expression: low (doxycycline-induced shRNA knockdown)

Measured: cell viability (log2)

N#CC(C#N)=Cc1ccc(O)c(O)c1
inactive: [1] 0.0488 | [2] -0.0484 | [3] 0.042 | [4] -0.0954 | [5] 0.172 | [6] 0.124 | [7] 0.0531 | [8] -0.000697 | [9] 0.143 | [10] 0.061 | [11] -0.0656 | [12] 0.016

N#CC(C#N)=Cc1cc(O)c(O)c([N+](=O)[O-])c1
0.283: [3]
active: [7] -0.167 | [11] -0.153
inactive: [1] 0.235 | [2] -0.0184 | [4] 0.00958 | [8] -0.0107 | [12] 0.176

COc1cc(C=C(C#N)C#N)cc(O)c1O
inactive: [5] 0.15 | [6] 0.104 | [9] 0.12 | [10] 0.124

N#CC(C#N)=Cc1cc(O)c(O)c(O)c1
inactive: [1] -0.0494 | [2] 0.0428 | [3] 0.0608 | [4] -0.0659 | [5] 0.269 | [6] 0.131 | [7] -0.0151 | [8] 0.0163 | [9] 0.19 | [10] 0.0774 | [11] 0.0348 | [12] 0.1

N#CC(C#N)=Cc1ccc([N+](=O)[O-])c(O)c1
active: [7] -0.131 | [8] -0.169 | [9] -0.559 | [10] -0.298 | [11] -0.408 | [12] -0.158
0.311: [3]
inactive: [2] 0.0132 | [4] -0.0619 | [5] 0.0683 | [6] 0.016
0.298: [1]

N#CC(C#N)=Cc1ccc(O)cc1
inactive: [1] 0.0481 | [2] 0.0237 | [3] 0.0596 | [4] 0.0262 | [7] 0.0426 | [8] 0.0755 | [11] 0.0734 | [12] 0.0191

C[N+](C)(C)CCOC(=O)CBr
inactive: [5] 0.173 | [6] 0.097 | [9] 0.0892 | [10] 0.139

COc1ccc2c(c[n+](C)c3c4cc5c(cc4ccc23)OCO5)c1OC
inactive: [5] 0.273 | [6] 0.121 | [9] 0.106 | [10] 0.0124

CN1CC[C@@]23CCCC[C@@H]2[C@@H]1Cc1ccc(O)cc13
inactive: [5] 0.228 | [6] 0.105 | [9] 0.167 | [10] 0.081

C[C@]12CCC(=O)C=C1CCc1ccc(O)cc12
inactive: [3] 0.081 | [4] -0.029 | [7] 0.111 | [8] 0.113

CC(C)c1cc2c(c(O)c1O)[C@@]1(C(=O)O)CCCC(C)(C)[C@@H]1CC2
inactive: [3] 0.0242 | [4] 0.0347 | [7] 0.115 | [8] 0.191

CCC(C)C(=O)OC1CC2(C)C(c3ccoc3)OC(=O)CC23OC2(C)OC34C(OC(=O)C(C)C)C3(O)C(OC(=O)C5(C)OC5C)C5(C)CC3(O)C(C)(C5CC(=O)OC)C14O2 (stereo not given)
inactive: [3] 0.108 | [4] -0.0058 | [7] 0.0939 | [8] 0.12

CC(=O)O[C@@H]1CC[C@@]2(C)[C@@H](CC[C@@H]3[C@@H]2CC[C@]2(C)C(=O)CC[C@@H]32)C1
inactive: [3] 0.0923 | [4] 0.0254 | [7] 0.0362 | [8] 0.0893

C[C@]12CC[C@H](O)C[C@H]1CC[C@@H]1[C@@H]2CC[C@]2(C)[C@@H](C3=CC(=O)OC3)[C@@H](O)C[C@]12O
inactive: [3] 0.0825 | [4] 0.115 | [7] 0.137 | [8] 0.0999

CC(=O)O[C@H]1C[C@@H]2CC[C@@H]3[C@H](CC[C@@]4(C)[C@H]3C[C@H]([N+]3(C)CCCCC3)[C@@H]4OC(C)=O)[C@@]2(C)C[C@@H]1[N+]1(C)CCCCC1
inactive: 0.103 µM, library screen: screen3, EWS-FLI1 expression: high (no doxycycline) 0.0285 | 0.103 µM, library screen: screen3, EWS-FLI1 expression: low (doxycycline-induced shRNA knockdown) 0.0357 | [5] 0.133 | [6] 0.105 | 0.308 µM, library screen: screen3, EWS-FLI1 expression: high (no doxycycline) 0.115 | 0.308 µM, library screen: screen3, EWS-FLI1 expression: low (doxycycline-induced shRNA knockdown) 0.051 | 0.926 µM, library screen: screen3, EWS-FLI1 expression: high (no doxycycline) 0.183 | 0.926 µM, library screen: screen3, EWS-FLI1 expression: low (doxycycline-induced shRNA knockdown) 0.0779 | [9] 0.145 | [10] 0.0752 | 2.8 µM, library screen: screen3, EWS-FLI1 expression: high (no doxycycline) 0.112 | 2.8 µM, library screen: screen3, EWS-FLI1 expression: low (doxycycline-induced shRNA knockdown) 0.0286 | 8.3 µM, library screen: screen3, EWS-FLI1 expression: high (no doxycycline) 0.106 | 8.3 µM, library screen: screen3, EWS-FLI1 expression: low (doxycycline-induced shRNA knockdown) 0.0203 | 25 µM, library screen: screen3, EWS-FLI1 expression: high (no doxycycline) 0.16 | 25 µM, library screen: screen3, EWS-FLI1 expression: low (doxycycline-induced shRNA knockdown) 0.0865

CO[C@H]1C[C@H](O[C@H]2CC[C@@]3(C)[C@H](CC[C@@H]4[C@@H]3CC[C@]3(C)[C@@H](C5=CC(=O)OC5)[C@@H](OC(C)=O)C[C@]43O)C2)O[C@@H](C)[C@@H]1O
active: [3] -0.578 | [4] -1.73 | [7] -3.54 | [8] -4.25

C[C@H]1O[C@@H](O[C@H]2[C@@H](O)C[C@H](O[C@H]3[C@@H](O)C[C@H](O[C@H]4CC[C@@]5(C)[C@H](CC[C@@H]6[C@@H]5CC[C@]5(C)[C@@H](C7=CC(=O)OC7)[C@@H](O)C[C@]65O)C4)O[C@@H]3C)O[C@@H]2C)C[C@H](O)[C@@H]1O
active: [3] -0.13 | [4] -0.332 | [7] -1.73 | [8] -1.76

CC(=O)OC1CC(OC2C(O)CC(OC3C(O)CC(OC4CCC5(C)C(CCC6C5CC(O)C5(C)C(C7=CC(=O)OC7)CCC65O)C4)OC3C)OC2C)OC(C)C1OC1OC(CO)C(O)C(O)C1O (stereo not given)
inactive: [3] 0.0557 | [4] -0.286
active: [7] -2.91 | [8] -3.01

CC(=O)OC1CCC2(C)C(CCC3C2CCC2(C)C(C4=CC(=O)OC4)C(OC(C)=O)CC32O)C1 (stereo not given)
inactive: [3] -0.0585 | [4] -0.416
active: [7] -2.02 | [8] -2.26

NS(=O)(=O)c1ccc2c(c1)CNCC2
inactive: [5] 0.162 | [6] 0.085 | [9] 0.143 | [10] 0.0805

CC[S+]([O-])CCSP(=O)(OC)OC (stereo not given)
inactive: [3] 0.119 | [4] 0.0126 | [7] 0.119 | [8] 0.0247

NC(=O)c1cc([N+](=O)[O-])cc([N+](=O)[O-])c1
inactive: 0.025 µM, library screen: screen2, EWS-FLI1 expression: high (no doxycycline) 0.148 | 0.025 µM, library screen: screen2, EWS-FLI1 expression: low (doxycycline-induced shRNA knockdown) 0.069 | [3] 0.071 | [4] 0.00829 | [5] 0.134 | [6] 0.0542 | [7] 0.16 | [8] 0.158 | [9] 0.195 | [10] 0.121 | 25 µM, library screen: screen2, EWS-FLI1 expression: high (no doxycycline) 0.244 | 25 µM, library screen: screen2, EWS-FLI1 expression: low (doxycycline-induced shRNA knockdown) 0.114
